Source: PubChem (National Center for Advancing Translational Sciences (NCATS))
IDH1 R132H inh: blocks human mutant IDH1 R132H enzyme; O75874; IDH1-R132H enzyme, NADPH consumption, diaphorase/resazurin fluorescence; Potency, µM (titrated, usually from 76.6 µM), inactives show at the top dose activity change, negative = inhibition, actives largely listed as inhibitors; 390,000 compounds, 0.093% hits; further: nearly all actives have a fitted effect of over 65% in size
Target sequence (O75874 whole entry R132H, stated change not applied): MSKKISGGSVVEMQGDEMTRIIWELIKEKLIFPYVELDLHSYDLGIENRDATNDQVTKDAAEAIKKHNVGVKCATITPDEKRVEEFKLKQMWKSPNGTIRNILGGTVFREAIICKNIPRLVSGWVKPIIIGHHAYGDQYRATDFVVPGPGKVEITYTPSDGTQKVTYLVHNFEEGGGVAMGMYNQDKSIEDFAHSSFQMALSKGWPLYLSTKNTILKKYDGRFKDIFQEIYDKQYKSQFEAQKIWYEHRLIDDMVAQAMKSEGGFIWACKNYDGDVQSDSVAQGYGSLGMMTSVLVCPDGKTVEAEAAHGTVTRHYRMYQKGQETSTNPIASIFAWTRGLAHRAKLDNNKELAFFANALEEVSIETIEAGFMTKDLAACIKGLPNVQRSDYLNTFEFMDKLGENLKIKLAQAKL
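IDH1-R132H (0.5 ug/mL dispensed) in pH 7.5 Tris buffer was preincubated 30 min with compound, then given a substrate mix of 0.016 mM NADPH and 2 mM alpha-KG for 80 min at room temperature; remaining NADPH was read by diaphorase/resazurin fluorescence.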
RGS4 inh: blocks human RGS4-accelerated GTP hydrolysis; 390,000 compounds, 0.039% hits; Transcreener GDP fluorescence polarization, RGS4-accelerated GTP hydrolysis; AID 504845; Potency, µM (series often up to 114 µM), for the others: at the top dose activity change, negative = inhibition, usual class: inhibitors; further: nearly all actives have a fitted effect of over 75% in size
Target sequence (P49798 whole entry, looked up): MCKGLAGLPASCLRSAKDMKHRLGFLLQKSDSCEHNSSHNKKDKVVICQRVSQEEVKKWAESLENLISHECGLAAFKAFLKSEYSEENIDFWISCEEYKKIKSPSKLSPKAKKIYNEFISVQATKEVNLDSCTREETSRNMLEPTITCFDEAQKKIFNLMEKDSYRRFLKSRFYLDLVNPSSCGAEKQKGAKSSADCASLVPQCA
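MLSMR compounds (23 nl, pin-transferred) preincubated 10 min at room temperature with a 500nM (2x) first reagent, then RGS4 at 900nM (2x) plus Transcreener GDP mix added; fluorescence polarization (620/688 nm) read before and after 90 min at 30 °C.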
rTrxR1 inhibitor: rat TrxR1 inhibition. recombinant rTrxR1, NADPH fluorescence consumption, selenite substrate. O89049. 390,000 compounds, 1% hits. AID 588453. Potency, µM (highest dose often 114 µM), for inactives: at the highest dose activity change, negative = inhibition, actives largely listed as inhibitors; further: nearly all actives have a fitted effect of over 65% in size
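Rat TrxR1 (90 nM in the dispensed reagent) was pre-reduced with 400 uM NADPH for 5 min at room temperature, then incubated with compound for 15 min. After 400 uM selenite was added, NADPH fluorescence (Ex 340/Em 450 nm) was followed for 8 min.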
TrxR1 substrate: rat thioredoxin reductase 1 substrate activity; O89049; 390,000 compounds, 0.01% hits; Potency, µM (top dose mostly 114 µM), for the others: top-dose activity change, negative = substrate turnover; purified TrxR1 substrate turnover, NADPH consumption readout; AID 588456; further: nearly all actives have a fitted effect of over 50% in size
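Rat TrxR1, dispensed at 90 nM, was prereduced with 400 uM NADPH (final) for 5 min at ~22 deg C, then incubated with compound 15 min before 400 uM selenite. A first-read NADPH fluorescence drop versus no-compound background flagged substrates.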
Eya2 inh: Eya2 (human) phosphatase inhibition | O00167 | recombinant Eya2, OMFP fluorescence dephosphorylation (OMFP is methylfluorescein phosphate) | Potency, µM (top dose mostly 76.9 µM), inactives show top-dose activity, negative = inhibition, usual class: inhibitors | 330,000 compounds, 0.006% hits | AID 488837
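Eya2 (0.2 uM) preincubated 10 min at ambient with compound, then OMFP substrate added at 50 uM; 10 min reaction in 50 mM HEPES pH 7.5, 50 mM NaCl, 5 uM MgCl2, 0.05% BSA, 1 mM DTT. Fluorescence read at Ex 485/Em 525 nm.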
* marks the source's active call; other numbers are inactive results; u = inconclusive; x = no result shown; ! = not confirmed by another sample; [ ] = dose if it differs, or a comment. An excerpt weighted towards active compounds, which were near 1.1% of everything screened. The call rests on the fitted dose curve; in most records, active means well fitted curve in the direction sought with a large enough effect; inconclusive means small, poorly fitted or top-dose-only effect, or another doubt; inactive means no such curve, though single readings can be large; an effect the other way counts as inactive or inconclusive. On the % scale 0 is the no-effect control and ±100 the full control effect; potency means the concentration at half of the fitted maximal effect.

SMILES | IDH1 R132H inh | RGS4 inh | rTrxR1 inhibitor | TrxR1 substrate | Eya2 inh
Cc1ccccc1NC(=O)Cc1nc(COC(=O)c2ccc(S(C)(=O)=O)c([N+](=O)[O-])c2)cs1 | -16% | 0% | 3.2µM* | -3% | 21%
CCN1CCN(C(c2cccc(OC)c2)c2c(O)cc(C)n(Cc3ccco3)c2=O)CC1 (stereo unspecified) | 27% | -24% | 11µM* | 2%[57.1 µM] | x
COc1ccc(/C=N/NC(=O)c2c(C)nc3ccc(Cl)cn23)cc1OC | -2% | -14% | 15% | 4% | -2%
Cc1c(C(=O)c2no[n+]([O-])c2C(=O)c2cnn(C)c2C)cnn1C | 1% | -3% | 1.3µM* | -5% | -8%
CC1(C)Cc2nc3oc4c(=S)nc[nH]c4c3cc2CO1 | 10% | u | 11µM* | -8% | -8%
Cc1ccc(/C=C/S(=O)(=O)NCC(=O)OCC(=O)Nc2c(F)cccc2F)cc1 | 0% | 1% | 32µM* | -3% | -2%
C#CCSc1nncn1C(=O)/C=C/c1ccccc1 | 3% | -19% | 22µM* | 6% | -9%
OC(C[n+]1c(Cl)ccc2ccccc21)c1ccccc1 (stereo unspecified) | x | x | 40µM* | 15% | x
CN(C)Cc1c(O)ccc2ccccc12 | 2% | 6%[11.4 µM] | u | 16% | 2%
COc1cc(C2C(C#N)=C(N)OC3=C2C(=O)CC(C)(C)C3)c([N+](=O)[O-])cc1OC (stereo unspecified) | 3% | -16% | -19% | -1% | -16%
N#C/C(=C\c1ccco1)C(=O)NCc1ccccc1 | -5% | -10% | 22% | 1% | 5%
O=C(CN1CCN(c2ccccc2)CC1)Nc1ccccc1C(F)(F)F | 10% | -33% | 31%[57.1 µM] | 6%[57.1 µM] | 6%
O=C1ON=C(c2cccc([N+](=O)[O-])c2)/C1=C/c1ccc(O)cc1 | 6% | u | 7.9µM* | -17%[57.1 µM] | -14%
CC1(C)CC(=O)C2=C(C1)OC(N)=C(C#N)C2c1ccc[nH]1 (stereo unspecified) | 7% | u | -59% | 5%[57.1 µM] | 11%
COc1ccc(OCCN2CCN(C(=O)c3ccc(OC(F)F)c(OC)c3)CC2)cc1 | 0% | 5% | -5% | -9% | -12%
COCCn1c(SCC(=O)c2ccc3c(c2)OCCO3)nnc1-c1ccoc1C | 11% | -25% | 45µM* | -5% | 10%
CCOC(=O)C1CCN(C(=O)CS(=O)Cc2nc(-c3ccc(C)cc3)oc2C)CC1 (stereo unspecified) | 7% | -5% | 14µM* | 1%[57.1 µM] | 7%
COC1(OC)C=CC(=O)C=C1NC(=O)c1ccccc1OC(C)=O | x | -47% | 13µM* | -5%[57.1 µM] | x
C=C(CN(C)C)C(=O)c1ccc(OC2OC(COC(C)=O)C(OC(C)=O)C(OC(C)=O)C2OC(C)=O)cc1 (stereo unspecified) | -1% | u | 2.8µM* | 9%[11.4 µM] | x
O=C(/C=C/Sc1ccc(C(F)(F)F)cn1)c1ccccc1 | -2% | -36% | 1.3µM* | 0% | -27%
Cc1cccc(NC(=O)CSc2nc(N)cc(N)n2)c1 | 1% | -39% | 8% | 7% | 0%
CN(C)CCCN(C(=O)COc1ccccc1)c1nc2ccc(F)cc2s1 | -4% | -4% | -7% | -5% | -7%
O=C1/C(=C/c2cccnc2)CC/C1=C\c1cccnc1 | -6% | -31% | -7% | -3% | 4%
C/C=C(\NC(C)=O)c1ccccc1 | -7% | 18% | 0% | -5% | 0%
Cc1nc([N+](=O)[O-])c(Sc2nc3ccc([N+](=O)[O-])cc3[nH]2)n1Cc1ccccc1 | 3% | -15% | 2.5µM* | -13% | 10%
SMILES | IDH1 R132H inh | RGS4 inh | rTrxR1 inhibitor | TrxR1 substrate | Eya2 inh
CC(=O)CCc1oc2ccc(C)cc2c1-c1ccc(C)o1 | 6% | u | u | -15%[57.1 µM] | -2%
CC1CCN(CCCNC(=O)c2cn(C)c3ccc(S(=O)(=O)N(C)C4CCCCC4)cc3c2=O)CC1 | 17% | -17% | 17% | 4% | x
CCOC(=O)C(C(=O)OCC)C(C(=O)OCC)N1CCOCC1 (stereo unspecified) | 5% | -43% | 1.3µM* | 6% | -9%
O=C(O)c1cc(O)c2c(c1)[C@@H]([C@H]1c3cc(C(=O)O)cc(O)c3C(=O)c3c(O[C@@H]4O[C@H](CO)[C@@H](O)[C@H](O)[C@H]4O)cccc31)c1cccc(OC3O[C@H](CO)[C@@H](O)[C@H](O)[C@H]3O)c1C2=O (stereo partly specified) | 9% | u | 5% | -3% | -33%
O=C(CSc1ccc(-c2ccco2)nn1)c1ccccc1 | 3% | u | 28µM* | -6% | 5%
COc1ccccc1C(C)NCC(=O)c1c(C)[nH]c2ccccc12 (stereo unspecified) | x | x | 20µM* | -3% | x
O=C(Oc1oc(-c2ccco2)nc1C=Nc1ccccc1)c1ccco1 | 2% | u | 2.2µM* | 21%[57.1 µM] | -5%
O=C(CCCOc1ccccc1)NCC1CCCO1 (stereo unspecified) | 2% | -6% | 19% | 9% | 6%
O=C(O)/C=C/S(=O)(=O)c1ccc2ccccc2c1 | -3% | -26% | 11µM* | 7% | -1%
O=C(CCl)Nc1cccc(-c2cnc3ccccc3n2)c1 | -27% | -26% | 20µM* | -1% | 6%
O=S(=O)(CC(CN1CCCC1)N1CCCC1)c1ccc2ccccc2c1 (stereo unspecified) | 8% | -22% | 8.9µM* | 7% | -16%
NC(=N\N=Cc1ccco1)/C(N)=N/N=Cc1ccco1 | -1% | -10% | 79µM* | u | x
Cc1ccc(S(=O)(=O)CC(=O)NC(C)(C)C)cc1 | 0% | 5% | -5%[57.1 µM] | 4%[57.1 µM] | 4%
Cc1ccc(S(=O)(=O)Cc2ccc(C(=O)N3CCN(Cc4ccccc4)CC3)o2)cc1 | x | x | x | x | 10%
CCC(CC)C(=O)N1CCc2cc(OC)c(OC)cc2C1COc1ccc(C(=O)OC)cc1 (stereo unspecified) | 5% | -6% | 0%[57.1 µM] | -3%[57.1 µM] | x
